Data: PubChem BioAssay (EPA / NIEHS)
Values joined by “and” are separate entries in the source; they are usually repeats but may differ in a detail not shown here. Identical values can stand only once. The source holds several records for some structures; these can differ, active in one and inactive in another. Active and inactive are the calls of the source. The calls were made as follows: active = hit-call score of the fitted dose curve at least 0.9, where 1 is the maximum; inactive = score below 0.9.

What was measured:
[1] = read-out: Macrophage colony-stimulating factor (MCSF), CSF1 (gene 1435); test: BSK_hDFCGF_MCSF: BioMAP Diversity Plus: hDFCGF Assay for Macrophage colony-stimulating factor (MCSF) Biomarker Activity (AID 2283060); details: primary human foreskin fibroblasts; actives raise or lower the signal
How it was run: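 Human foreskin fibroblast primary cultures; M-CSF measured by ELISA 24 hours after chemical dosing. Bidirectional fitting relative to DMSO, with overt cytotoxicity tracked by parallel SRB total-protein staining (0.1% SRB, 10% TCA fixation, 560 nm).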

[2] = BSK_hDFCGF_SRB: Viability Assessment in the BioMAP Diversity Plus: hDFCGF Assay (AID 2283061); details: primary human foreskin fibroblasts;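 also: cells exposed to compound for 24 h before the read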
How it was run: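 Human foreskin fibroblasts in 96-well plates were treated 24 h. Total protein was measured by 0.1% SRB staining after 10% TCA fixation, read at 560 nm. Data were fitted bidirectionally against DMSO.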

[3] = read-out: TIMP metallopeptidase inhibitor 1 (TIMP1), TIMP1 (gene 7076); test: BSK_hDFCGF_TIMP1: BioMAP Diversity Plus: hDFCGF Assay for TIMP metallopeptidase inhibitor 1 (TIMP1) Biomarker Activity (AID 2283062); details: primary human foreskin fibroblasts; actives raise or lower the signal
How it was run: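 Human foreskin fibroblast primary cultures dosed for 24 h; secreted/surface TIMP-1 quantified by ELISA. Bidirectional curve fitting against DMSO baseline; cytotoxicity tracked in parallel cultures by SRB total-protein staining.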

[4] = read-out: Monokine induced gamma interferon (MIG), CXCL9 (gene 4283); test: BSK_hDFCGF_MIG: BioMAP Diversity Plus: hDFCGF Assay for Monokine induced gamma interferon (MIG) Biomarker Activity (AID 2283063); details: primary human foreskin fibroblasts; actives raise or lower the signal
How it was run: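 MIG/CXCL9 measured by ELISA 24 h after dosing primary human skin fibroblasts. Activity fitted in both directions against DMSO controls. Cytotoxicity was checked in parallel cultures by SRB staining read at 560 nm.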

[5] = read-out: Matrix Metallopeptidase 1 (MMP1), MMP1 (gene 4312); test: BSK_hDFCGF_MMP1: BioMAP Diversity Plus: hDFCGF Assay for Matrix Metallopeptidase 1 (MMP1) Biomarker Activity (AID 2283064); details: primary human foreskin fibroblasts; actives raise or lower the signal
How it was run: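 Primary human foreskin fibroblasts exposed to chemicals for 24 h; MMP1 measured by ELISA. Cytotoxicity tracked by SRB staining in parallel cultures; bidirectional fit relative to DMSO.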

[6] = read-out: Vascular cell adhesion molecule 1 (VCAM1), VCAM1 (gene 7412); test: BSK_hDFCGF_VCAM1: BioMAP Diversity Plus: hDFCGF Assay for Vascular cell adhesion molecule 1 (VCAM1) Biomarker Activity (AID 2283065); details: primary human foreskin fibroblasts; actives raise or lower the signal;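 as to AC50: VCAM-1 protein level quantified by ELISA after 24 h chemical exposure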
How it was run: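 Human foreskin fibroblast primary cells dosed with chemical, VCAM-1 measured by ELISA at 24 h. Bidirectional curve fitting relative to DMSO as negative control/baseline.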

[7] = read-out: Plasminogen activator inhibitor-1 (PAI1), SERPINE1 (gene 5054); test: BSK_hDFCGF_PAI1: BioMAP Diversity Plus: hDFCGF Assay for Plasminogen activator inhibitor-1 (PAI1) Biomarker Activity (AID 2283066); details: primary human foreskin fibroblasts; actives raise or lower the signal
How it was run: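 Human foreskin fibroblast primary cells, 24 h chemical exposure; PAI-1 measured by ELISA. Bidirectional fitting relative to DMSO; parallel cultures stained with SRB for total protein to flag overt cytotoxicity.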

[8] = read-out: Intercellular Adhesion Molecule 1 (ICAM1), ICAM1 (gene 3383); test: BSK_KF3CT_ICAM1: BioMAP Diversity Plus: KF3CT Assay for Intercellular Adhesion Molecule 1 (ICAM1) Biomarker Activity (AID 2283067); details: primary human keratinocytes with fibroblasts; actives raise or lower the signal
How it was run: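 Human keratinocyte–foreskin fibroblast co-culture was treated for 24 h. Cell-surface ICAM-1 was quantified by ELISA, fitted bidirectionally relative to DMSO. Cytotoxicity was checked in parallel cultures by SRB total-protein staining.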

[9] = read-out: Interferon-gamma inducible Protein 10 (IP10), CXCL10 (gene 3627); test: BSK_KF3CT_IP10: BioMAP Diversity Plus: KF3CT Assay for Interferon-gamma inducible Protein 10 (IP10) Biomarker Activity (AID 2283068); details: primary human keratinocytes with fibroblasts; actives raise or lower the signal
How it was run: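 Signal is secreted/surface IP-10 by ELISA in a human primary skin co-culture of keratinocytes and foreskin fibroblasts, taken 24 h post-dosing; DMSO served as negative control.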

[10] = BSK_KF3CT_SRB: Viability Assessment in the BioMAP Diversity Plus: KF3CT Assay (AID 2283069); details: primary human keratinocytes with fibroblasts;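 also: total protein by sulforhodamine B staining as a cytotoxicity measure; read 24 h after compound addition; fitted for both signal gain and loss against DMSO baseline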
How it was run: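 Human keratinocyte and foreskin fibroblast co-culture exposed to chemical for 24 h. Total protein measured in parallel cultures by 0.1% sulforhodamine B staining after 10% TCA fixation, read at 560 nm; bidirectional fit relative to DMSO.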

With `Cc1ccc(O)c(-n2nc3ccccc3n2)c1` the outcome [1] was “inactive”, the outcome [2] was “inactive” and the outcome [3] was “inactive”. For the same molecule, the outcome [4] was “inactive”, the outcome [5] was “inactive” and the outcome [6] was “inactive”. For the same molecule, the outcome [7] was “inactive”, the outcome [8] was “inactive” and the outcome [9] was “inactive”. The outcome [10] was “inactive”.
In the case of `NCC(F)(F)C(F)(F)C(F)(F)C(F)(F)C(F)(F)C(F)(F)F`, the outcome [1] is reported as “inactive”, the outcome [2] is reported as “inactive” and the outcome [3] is reported as “inactive”. The outcome [4] was “inactive”, the outcome [5] was “inactive” and the outcome [6] was “inactive”. For the same molecule, the outcome [7] was “inactive”, the outcome [9] was “inactive” and the outcome [10] was “inactive”.
For `NS(=O)(=O)C(F)(F)C(F)(F)C(F)(F)C(F)(F)C(F)(F)C(F)(F)F`, the outcome [1] was “inactive”, the outcome [2] was “inactive” and the outcome [3] was “inactive”. For the same molecule, the outcome [4] was “inactive”, the outcome [5] was “inactive” and the AC50 [6] was 26.9 µM (active). For the same molecule, the outcome [6] was “inactive”, the outcome [7] was “inactive” and the outcome [8] was “inactive”. For the same molecule, the outcome [9] was “inactive” and the outcome [10] was “inactive”.
In the case of `NC(O)(C(F)(F)F)C(F)(F)F`, the outcome [1] is reported as “inactive”, the outcome [2] is reported as “inactive” and the outcome [3] is reported as “inactive”. The outcome [4] was “inactive”, the outcome [5] was “inactive” and the outcome [6] was “inactive”. For the same molecule, the outcome [7] was “inactive”, the outcome [8] was “inactive” and the outcome [9] was “inactive”. The outcome [10] was “inactive”.
In the case of `FC(F)(F)C(F)(F)C(F)(F)CC1CO1` (stereo not given), the outcome [1] is reported as “inactive”, the outcome [2] is reported as “inactive” and the outcome [3] is reported as “inactive”. For the same molecule, the AC50 [4] was 6.18 µM (active), the outcome [4] was “inactive” and the outcome [5] was “inactive”. The outcome [6] was “inactive”, the outcome [7] was “inactive” and the outcome [9] was “inactive”. The outcome [10] was “inactive”.
With `Cc1ccc(S(=O)(=O)C(I)I)cc1` the AC50 [1] was 2.36 µM (active), the AC50 [2] was 2.63 µM (active) and the AC50 [3] was 1.62 µM (active). The AC50 [4] was 2.68 µM (active), the AC50 [5] was 2.22 µM (active) and the AC50 [6] was 0.942 µM (active). For the same molecule, the AC50 [7] was 2.41 µM (active), the AC50 [9] was 7.09 µM (active) and the AC50 [10] was 5.19 µM (active).
In the case of `FC(F)(F)C(F)(F)C(F)(F)C(F)(F)C(F)(F)C(F)(F)C(F)(F)CCI`, the AC50 [1] is reported as 1.47 µM (active), the outcome [1] is reported as “inactive” and the outcome [2] is reported as “inactive”. The AC50 [4] was 3.33 µM (active), the outcome [4] was “inactive” and the outcome [5] was “inactive”. The outcome [6] was “inactive”, the outcome [7] was “inactive” and the outcome [9] was “inactive”. For the same molecule, the outcome [10] was “inactive”.
In the case of `CCN(CC)c1ccc(N=Nc2ccccc2)cc1`, the outcome [1] is reported as “inactive”, the outcome [2] is reported as “inactive” and the outcome [3] is reported as “inactive”. The outcome [4] was “inactive”, the AC50 [6] was 20 µM (active) and the outcome [7] was “inactive”. The outcome [8] was “inactive”, the outcome [9] was “inactive” and the outcome [10] was “inactive”.
For `O=C(O)CCC(F)(F)C(F)(F)C(F)(F)C(F)(F)C(F)(F)C(F)(F)C(F)(F)F`, the outcome [1] was “inactive”, the AC50 [2] was 2.25 µM (active) and the outcome [2] was “inactive”. The outcome [3] was “inactive”, the outcome [4] was “inactive” and the outcome [5] was “inactive”. For the same molecule, the outcome [6] was “inactive”, the outcome [7] was “inactive” and the outcome [8] was “inactive”. For the same molecule, the outcome [9] was “inactive” and the outcome [10] was “inactive”.
In the case of `NC(=O)C(F)(F)C(F)(F)C(F)(F)C(F)F`, the outcome [1] is reported as “inactive”, the outcome [2] is reported as “inactive” and the outcome [3] is reported as “inactive”. The outcome [4] was “inactive”, the outcome [5] was “inactive” and the outcome [6] was “inactive”. For the same molecule, the outcome [7] was “inactive”, the outcome [8] was “inactive” and the outcome [9] was “inactive”. For the same molecule, the outcome [10] was “inactive”.
For `CC(C)CCCC(C)CCO` (stereo not given), the outcome [1] was “inactive”, the outcome [2] was “inactive” and the outcome [3] was “inactive”. The outcome [4] was “inactive”, the outcome [5] was “inactive” and the outcome [6] was “inactive”. For the same molecule, the outcome [7] was “inactive”, the AC50 [8] was 36.5 µM (active) and the AC50 [9] was 35.6 µM (active). The AC50 [10] was 34.4 µM (active).
With `OCCCC(F)(F)C(F)(F)C(F)(F)C(F)(F)C(F)(F)C(F)(F)C(F)(F)C(F)(F)F` the AC50 [1] was 8.04 µM (active) and 6.66 µM (active), the AC50 [2] was 9.4 µM (active) and 6.19 µM (active) and the AC50 [3] was 9.8 µM (active) and 11.3 µM (active). For the same molecule, the AC50 [4] was 12.5 µM (active) and 12 µM (active), the AC50 [5] was 19 µM (active) and 13.3 µM (active) and the AC50 [6] was 9.41 µM (active) and 6.1 µM (active). The AC50 [7] was 6.66 µM (active) and 5.89 µM (active), the AC50 [9] was 12.8 µM (active) and 9.49 µM (active) and the AC50 [10] was 8.92 µM (active) and 10.7 µM (active).
For `O=C(O)C(F)(F)C(F)(F)C(F)(F)C(=O)O`, the outcome [1] was “inactive”, the AC50 [2] was 1.81 µM (active) and 19.7 µM (active) and the outcome [3] was “inactive”. The outcome [4] was “inactive”, the outcome [5] was “inactive” and the outcome [6] was “inactive”. For the same molecule, the outcome [7] was “inactive”, the outcome [9] was “inactive” and the outcome [10] was “inactive”.
With `C[C@]12CC[C@H]3C(=CCc4cc(O)ccc43)[C@@H]1CCC2=O` the outcome [1] was “inactive”, the outcome [2] was “inactive” and the outcome [3] was “inactive”. The outcome [4] was “inactive”, the outcome [5] was “inactive” and the outcome [6] was “inactive”. For the same molecule, the outcome [7] was “inactive”, the outcome [9] was “inactive” and the outcome [10] was “inactive”.
With `O=S(=O)(Cl)C(F)(F)C(F)(F)C(F)(F)C(F)(F)C(F)(F)C(F)(F)C(F)(F)C(F)(F)F` the outcome [1] was “inactive”, the outcome [2] was “inactive” and the outcome [3] was “inactive”. For the same molecule, the outcome [4] was “inactive”, the outcome [5] was “inactive” and the outcome [6] was “inactive”. For the same molecule, the outcome [7] was “inactive”, the AC50 [9] was 34.8 µM (active) and 32.5 µM (active) and the outcome [10] was “inactive”.
